Assay results as given in publication PMC4336329 (PLoS ONE, 2015).
The whole screen tested about 310,000 compounds, of which about 14,000 (4.5%) showed an effect of 50% or more. Effects have a minus sign here. For the sample, strong results were picked, then their nearest neighbours and some compounds at random.

molecular target: human ether-à-go-go-related gene (hERG) potassium channel (human, UniProt Q12809); experiment: primary screen, population patch clamp on CHO cells stably expressing hERG; higher = less effect of the substance
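Also: peak tail current of the secondary pulse compared with the same well before compound.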

human ether-à-go-go-related gene (hERG) potassium channel, sequence (Q12809 whole entry, looked up): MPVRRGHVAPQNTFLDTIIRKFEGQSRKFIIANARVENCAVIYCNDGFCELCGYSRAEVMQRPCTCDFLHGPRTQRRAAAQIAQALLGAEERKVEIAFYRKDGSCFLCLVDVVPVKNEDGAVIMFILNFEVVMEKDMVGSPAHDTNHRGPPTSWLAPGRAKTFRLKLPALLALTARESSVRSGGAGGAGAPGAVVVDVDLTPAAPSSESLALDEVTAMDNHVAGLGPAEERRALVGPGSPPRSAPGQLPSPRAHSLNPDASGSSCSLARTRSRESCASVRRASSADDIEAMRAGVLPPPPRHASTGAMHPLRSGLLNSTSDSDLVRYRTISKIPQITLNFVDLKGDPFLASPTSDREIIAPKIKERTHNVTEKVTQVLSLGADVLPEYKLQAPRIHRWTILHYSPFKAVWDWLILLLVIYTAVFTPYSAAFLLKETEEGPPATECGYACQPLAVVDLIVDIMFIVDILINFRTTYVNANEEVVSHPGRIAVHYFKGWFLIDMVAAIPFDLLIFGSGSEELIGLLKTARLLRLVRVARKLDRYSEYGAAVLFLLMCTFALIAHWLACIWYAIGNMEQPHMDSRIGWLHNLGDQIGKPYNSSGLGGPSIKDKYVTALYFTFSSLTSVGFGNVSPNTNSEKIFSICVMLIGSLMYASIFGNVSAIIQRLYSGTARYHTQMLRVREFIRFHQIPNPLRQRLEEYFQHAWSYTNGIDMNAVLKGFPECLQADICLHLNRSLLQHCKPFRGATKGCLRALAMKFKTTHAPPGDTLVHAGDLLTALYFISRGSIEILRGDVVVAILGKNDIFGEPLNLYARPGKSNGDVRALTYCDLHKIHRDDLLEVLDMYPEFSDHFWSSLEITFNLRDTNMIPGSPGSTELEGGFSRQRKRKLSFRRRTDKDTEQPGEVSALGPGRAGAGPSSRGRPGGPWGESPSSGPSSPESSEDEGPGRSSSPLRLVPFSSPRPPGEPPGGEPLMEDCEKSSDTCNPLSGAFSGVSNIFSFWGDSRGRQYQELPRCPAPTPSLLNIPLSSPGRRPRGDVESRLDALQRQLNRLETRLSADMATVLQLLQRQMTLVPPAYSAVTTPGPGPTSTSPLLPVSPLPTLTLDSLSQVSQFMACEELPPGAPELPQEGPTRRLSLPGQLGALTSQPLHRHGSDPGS

| Compound | hERG current change (%, negative = inhibition) at 10uM [%] |
| --- | --- |
| O=C1NC(=S)NC(=O)C12C(c1ccc(F)cc1)NC(=S)NC2c1ccc(F)cc1 (stereo not drawn) | -4.14 |
| CC(C)C(=O)Nc1sc2c(c1C#N)CCCCC2 | 9.53 |
| CC/C(=N\O)c1ccc(OC)c(OC)c1 | 21.1 |
| OCC1(CCCc2ccccc2)CCN(Cc2cnc(N3CCOCC3)s2)CC1 | -58.3 |
| OC(CNC1Cc2ccccc2C1)COc1ccc(F)cc1 (stereo not drawn) | -49.1 |
| CC(C)C(OC(=O)c1ccco1)C(=O)NCc1cccs1 (stereo not drawn) | -0.362 |
| Cc1cc(NC(=O)Nc2cc(F)ccc2F)no1 | 17.7 |
| COc1ccc(CC(=O)NNS(=O)(=O)c2ccc(F)cc2)cc1OC | 0.969 |
| O=C(Nc1ccccc1N1CCN(C(=O)c2ccccc2)CC1)c1cc2ccccc2o1 | 9.86 |
| Cc1sc2ncnc(N3CCN(Cc4ccccc4)CC3)c2c1-c1ccccc1 | -34.8 |
| CC(C)(C)OC(=O)CNC(=O)c1[nH]cnc1C(=O)NC1CCN(C(=O)OC(C)(C)C)CC1 | -2.67 |
| N#CC(c1cccc(C(F)(F)F)c1)(c1ncc(C(F)(F)F)cc1Cl)N1CCOCC1 (stereo not drawn) | 4.46 |
| CCOc1cc(CNc2nn[nH]n2)ccc1OCC(=O)NC(C)(C)C | 13.2 |
| CN1CCN(c2ccc([N+](=O)[O-])cc2Cl)CC1 | -52.2 |
| Cc1c(N=Cc2nc3ccccc3[nH]2)c(=O)n(-c2ccccc2)n1C | 5.52 |
| CCOc1cc(NC(=O)c2ccccn2)c(OCC)cc1NC(=O)c1cccc(C)c1 | 8.7 |
| Cc1ccc(Nc2cccc(C(F)(F)F)c2)nn1 | -0.351 |
| Nn1c(SCC(=O)N2CCN(S(=O)(=O)c3ccc(Cl)cc3)CC2)nnc1-c1cccs1 | -52.1 |
| Cl.OC(CCCCN1CCCCC1)c1ccccc1 (stereo not drawn) | -18.1 |
| COc1ccc(C(=O)Nc2ccnn2C2CCN(CCC(C)c3ccc(C)o3)CC2)cc1 (stereo not drawn) | -67 |
| Cc1cccn2c(=O)c3cc(S(=O)(=O)c4ccccc4)c(=N)n(Cc4ccco4)c3nc12 | -0.654 |
| CN(C)c1nc(NCc2ccccc2)nc(N/N=C/c2cccc(Br)c2)n1 | 29.7 |

| Compound | hERG current change (%, negative = inhibition) at 10uM [%] |
| --- | --- |
| CN1CC(=O)N(CC(=O)Nc2ccc(Cl)c(C(F)(F)F)c2)C1=O | 8.97 |
| COc1ccccc1CN1C[C@@H]2C[C@@H](c3ccc(Cl)cc3)N3CCC[C@@]23C1=O | -44.1 |
| OCC1CCCN(c2nc(CN3CCCCC3)nc3scc(-c4ccccc4)c23)C1 (stereo not drawn) | -63.7 |
| Cc1ccc(SCC(=O)c2cc(C)c(O)c(C)c2)cc1 | -3.19 |
| CCOc1cc(/C=N/NS(=O)(=O)c2ccc(OC)cc2)ccc1OCCN1CCOCC1 | -53.8 |
| CSCc1ccc(C(=O)N2CCC(CCC(=O)N(C)Cc3ccccc3)CC2)o1 | -50.7 |
| COc1ccccc1-c1nnc(SC(C(=O)c2c[nH]c3ccccc23)c2ccccc2)n1C (stereo not drawn) | 20.8 |
| COc1ccc(C(=O)Nc2c3c(nn2-c2ccc([N+](=O)[O-])cc2)CS(=O)(=O)C3)cc1 | -9.85 |
| COc1ccccc1CCNC(=O)c1ccc(OC)c(OC2CCN(C(C)C)CC2)c1 | -46.3 |
| O=C(CN1CCN(S(=O)(=O)c2ccc(Br)cc2)CC1)N/N=C/c1ccc(Cl)c([N+](=O)[O-])c1 | -17.9 |
| Cn1nc(C(=O)N2CCN(S(=O)(=O)/C=C/c3ccccc3)CC2)c2ccccc2c1=O | -65.1 |
| COc1ccc([C@@H]2CC=C(C(=O)O)[C@H](c3ccc(F)cc3)N2S(=O)(=O)c2ccc(Cl)cc2)cc1 | 27.2 |
| O=C(COc1ccccc1)Nc1ccc(N2CCN(C(=O)c3ccco3)CC2)cc1 | -53 |
| O=C(Nc1nc2ccccc2[nH]1)c1cccc(Cl)c1 | 17.5 |
| O=c1[nH]nc(Sc2ncnc3sccc23)n1CCc1ccccc1 | -18.3 |
| CCn1cc(C2=NOC(C(=O)Nc3ccccc3C(=O)OC)C2)c(C)n1 (stereo not drawn) | -3.86 |
| O=C(CCC(=O)N1CCOc2ccccc21)NCCCc1ccccc1 | -17.5 |
| CC1CC(C)CN(c2oc(-c3ccco3)nc2C#N)C1 (stereo not drawn) | 0.193 |
| CC(=O)c1ccccc1NS(=O)(=O)c1c(C)nn(-c2ccccc2)c1C | 3.03 |
| Cc1cccc(C(C(=O)NC2CCCCC2)N(C(=O)c2csnn2)C2CC2)c1 (stereo not drawn) | 7.99 |
| Cc1cccc(CN2C(=O)[C@H]3Cc4c([nH]c5ccccc45)C(C)(C)N3C2=O)c1 | -1.56 |
| Cc1cc(=O)n2c3ccccc3n(CC(O)CN3CCN(CCO)CC3)c2c1C#N (stereo not drawn) | -16 |

| Compound | hERG current change (%, negative = inhibition) at 10uM [%] |
| --- | --- |
| CCCCN(CC)CCCNC(=S)Nc1ccc2nc3n(c(=O)c2c1)CCCCC3 | -11.9 |
| COc1ccc(-c2cc(=O)oc3c(C)c(OCC(=O)Nc4cccnc4)ccc23)cc1 | -11.6 |
| CCn1c(SCC(=O)N2CCCCC2)nc2c1c(=O)n(C)c(=O)n2C | 14.3 |
| Cc1ccc(-n2nnnc2SC(C)C(=O)Nc2ccc(Cl)cn2)cc1 (stereo not drawn) | -22.1 |
| Cc1ccc(CNC(=O)C2CC3Cn4c(nc5ccccc54)C3N2C)o1 (stereo not drawn) | -0.36 |
| CCOC(=O)COc1ccc([N+](=O)[O-])cc1 | -5.07 |
| C#CCOCCOCCOCCNc1nc(N2CCN(C(=O)C([C@@H](C)CC)n3cc(C(N)Cc4ccc(O)cc4)nn3)CC2)nc(N2CCN(C(=O)[C@H](CCC(=O)O)n3cc(C(N)[C@H](C)CC)nn3)CC2)n1.Cl (stereo partly drawn) | 4.5 |
| COc1ccc(C(C(O)C(=O)c2c[nH]c3ccccc23)N2CCN(c3ccccc3)CC2)cc1 (stereo not drawn) | -13.8 |
| O=C1NC(=O)C(CCc2ccncc2)(C2CCCCC2)C(=O)N1 | 5.77 |
| Cc1ccc(S(=O)(=O)NNC(=O)c2ccoc2C)cc1 | -70.6 |
| Cl.NCCNc1ccc([N+](=O)[O-])cc1 | -6.16 |
| O=C(COc1ccc(-n2cnnn2)cc1)Nc1cccc(Cl)c1Cl | 16.8 |
| O=C(NCCN1CCOCC1)c1cccc(S(=O)(=O)N2CCCC2)c1 | 6.43 |
| COc1cc2oc(=O)cc(C)c2c(OC)c1OC | 17.9 |
| CCCn1c2c(c(O)c(C(=O)NC)c1=O)CCCC2 | -6.66 |
| COc1ccc(C(=O)C[n+]2cc(Br)cc3ccccc32)cc1[N+](=O)[O-].[Br-] | -66.3 |
| COc1ccc(NC(=O)CSc2nc3ccccc3c(=O)n2CCCN2CCOCC2)c(OC)c1 | -34.6 |
| O=C(OCC(=O)N1CCN(c2ccccc2)CC1)c1ccc(Cl)cc1[N+](=O)[O-] | -63.6 |
| Cc1cc(=O)n(C)c(=O)n1CCCCOc1cccc([N+](=O)[O-])c1 | -14.5 |
| O=C(NC(=S)N1CCN(C/C=C/c2ccccc2)CC1)c1ccco1 | -35 |
| CC(C)n1c(N2CCN(S(=O)(=O)c3cccc([N+](=O)[O-])c3)CC2)nc2ccccc21 | -71 |
| Cc1ccc2nc(C)c(CN3CCN(c4ccc([N+](=O)[O-])cc4Cl)CC3)n2c1 | -69.3 |

| Compound | hERG current change (%, negative = inhibition) at 10uM [%] |
| --- | --- |
| COc1ccccc1C(CNC(=O)c1ccc(NS(=O)(=O)c2ccc(F)c(C)c2)cc1)N1CCCC1 (stereo not drawn) | -58.1 |
| O=C1CCCCCC1C1(O)C(=O)Nc2ccccc21 (stereo not drawn) | -1.78 |
| Cl.O=c1[nH]c2ccccc2n1CCCN1CCCCC1 | 16.5 |
| N#Cc1ccc(C2=CC(=O)C[C@H](c3ccc4c(c3)OCO4)C2)cc1 | -70 |
| Cc1ccc(Cn2c(=O)c3c(nc4n3CCN4Cc3ccco3)n(C)c2=O)cc1 | -17.9 |
| O=C(Nc1ccccc1)N1CCCN(Cc2ccccc2F)C1 | -8.48 |
| N=c1c(C(=O)NCc2ccc(F)cc2)cc2c(=O)n3ccccc3nc2n1CC1CCCO1 (stereo not drawn) | -77.4 |
| O=C1CC(N2CCC(n3c(=O)[nH]c4ccccc43)CC2)C(=O)N1Cc1ccccc1 (stereo not drawn) | -21.4 |
| CCOC(=O)c1c(-c2ccc(-c3ccccc3)cc2)csc1NC(=O)CCN1CCOCC1 | 13.8 |
| COC(=O)c1ccc(-c2ccco2)n1Cc1ccccc1Cl | -1.48 |
| Cc1nc(C)c(-c2ccc(SCc3cccc(F)c3)nn2)s1 | -50.6 |
| NC1=NC[C@@H](Cc2ccc(O)cc2)N1CCCCC1CCCCC1 | -18.6 |
| O=C(C1COc2ccccc2O1)N1CCN(c2nc3c(F)cc(F)cc3s2)CC1 (stereo not drawn) | -16.6 |
| CCC(=O)c1ccc(OCC(O)CNCc2ccc(F)cc2)cc1 (stereo not drawn) | -52.2 |
| O=C(O)CC1(CC(=O)NCc2cc(F)cc3c2OCOC3)CCCCC1 | 6.25 |
| Cc1ccccc1OCCn1c(CCNC(=O)C(C)C)nc2ccccc21 | -6.24 |
| NC(=O)C1CCCc2c1n(Cc1ccccc1)c1ccccc21 (stereo not drawn) | -14.7 |
| Fc1ccc(COc2cccc3cccnc23)cc1 | -8.3 |
| Cc1ccc2c(c1)c1ncnc(N3CCc4ccccc4C3)c1n2C | 0.68 |
| Cc1cc(C)n(-c2ccc(NC(=O)C3CCCCN3C(=O)c3sccc3C)cc2)n1 (stereo not drawn) | 14.5 |
| COc1ccc(C2CC(c3ccccc3)=NN2S(=O)(=O)c2ccccc2)cc1 (stereo not drawn) | 14.8 |
